# Results published in publication PMC7862700, “An all-to-all approach to the identification of sequence-specific readers for epigenetic DNA modifications on cytosine”.
# What was measured:
# Assay in all cases: DAPPL (digital affinity profiling via proximity ligation, sequencing); 10 mM Tris-HCl pH 7.5, 50 mM NaCl, 1 mM DTT, 4% glycerol, room temperature, 30 min; GST-TFs on glutathione beads, 16-mer random dsDNA library, 0.1% formaldehyde crosslink after washing; high values mean tight binding
# FEV = molecular target: T1, FEV (Homo sapiens, UniProt Q99581 1-238); conditions: protein: recombinant; tags: N-terminal GST; dsDNA, one strand shown
# T1 sequence: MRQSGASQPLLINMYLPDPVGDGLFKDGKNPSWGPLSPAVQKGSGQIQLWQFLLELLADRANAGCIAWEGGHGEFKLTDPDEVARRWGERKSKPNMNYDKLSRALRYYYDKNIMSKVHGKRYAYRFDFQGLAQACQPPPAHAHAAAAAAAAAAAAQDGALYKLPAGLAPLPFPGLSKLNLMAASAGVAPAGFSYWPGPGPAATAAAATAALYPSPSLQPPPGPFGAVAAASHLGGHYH
# In short: (§1)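 Human transcription factors fused to GST were expressed in yeast, captured on glutathione beads, given DNA barcodes and pooled with a GST-only negative control. Pools were incubated with 200 nmole of a 16-mer random double-stranded DNA library in Tris/NaCl/DTT/glycerol buffer at room temperature for 30 min. They were then washed, crosslinked with 0.1% formaldehyde, proximity-ligated (BsaI/T4 ligase, 1 h, 37 °C), PCR-amplified and sequenced on an Illumina NextSeq500. Binding signal is each 6-mer's read frequency for a factor divided by its frequency for the GST control.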
# ETV5 = ETV5 (Homo sapiens, UniProt P41161 1-510); conditions: protein: recombinant; tags: N-terminal GST; dsDNA, one strand shown
# Chain of ETV5 (P41161 whole entry): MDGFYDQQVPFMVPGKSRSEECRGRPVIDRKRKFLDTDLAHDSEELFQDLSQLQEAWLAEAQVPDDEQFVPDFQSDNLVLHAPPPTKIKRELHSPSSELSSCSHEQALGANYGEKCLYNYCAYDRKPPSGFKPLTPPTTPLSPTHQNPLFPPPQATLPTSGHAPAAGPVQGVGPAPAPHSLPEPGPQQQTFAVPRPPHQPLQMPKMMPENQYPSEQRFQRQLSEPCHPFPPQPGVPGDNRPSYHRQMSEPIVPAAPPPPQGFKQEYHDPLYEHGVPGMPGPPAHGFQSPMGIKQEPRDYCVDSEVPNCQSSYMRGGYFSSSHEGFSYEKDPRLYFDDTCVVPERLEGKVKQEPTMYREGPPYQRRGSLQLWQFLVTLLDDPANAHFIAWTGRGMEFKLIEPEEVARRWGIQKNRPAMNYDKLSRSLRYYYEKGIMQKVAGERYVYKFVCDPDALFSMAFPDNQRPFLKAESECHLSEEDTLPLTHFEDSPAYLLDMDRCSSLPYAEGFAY
# In short: as §1
# HSF1 = HSF1 (Homo sapiens, UniProt Q00613 1-529); conditions: protein: recombinant; tags: N-terminal GST; chain copies: 3; dsDNA, one strand shown
# Chain of HSF1 (Q00613 whole entry): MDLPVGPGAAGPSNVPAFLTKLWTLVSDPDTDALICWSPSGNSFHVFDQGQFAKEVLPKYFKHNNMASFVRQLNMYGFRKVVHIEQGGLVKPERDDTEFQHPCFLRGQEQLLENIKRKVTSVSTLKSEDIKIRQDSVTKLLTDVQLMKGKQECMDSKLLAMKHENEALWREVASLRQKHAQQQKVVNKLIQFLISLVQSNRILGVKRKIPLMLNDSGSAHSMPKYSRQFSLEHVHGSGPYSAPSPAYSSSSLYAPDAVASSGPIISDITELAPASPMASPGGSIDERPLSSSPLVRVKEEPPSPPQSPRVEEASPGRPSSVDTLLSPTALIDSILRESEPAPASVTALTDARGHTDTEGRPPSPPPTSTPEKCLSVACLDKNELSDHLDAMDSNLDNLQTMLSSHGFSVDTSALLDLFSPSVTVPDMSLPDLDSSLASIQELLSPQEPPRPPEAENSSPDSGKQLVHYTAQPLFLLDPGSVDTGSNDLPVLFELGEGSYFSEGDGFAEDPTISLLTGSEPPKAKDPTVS
# In short: as §1
# SPIC = molecular target: T2, SPIC (Homo sapiens, UniProt Q8N5J4 1-248); conditions: protein: recombinant; tags: N-terminal GST; dsDNA, one strand shown
# T2 sequence: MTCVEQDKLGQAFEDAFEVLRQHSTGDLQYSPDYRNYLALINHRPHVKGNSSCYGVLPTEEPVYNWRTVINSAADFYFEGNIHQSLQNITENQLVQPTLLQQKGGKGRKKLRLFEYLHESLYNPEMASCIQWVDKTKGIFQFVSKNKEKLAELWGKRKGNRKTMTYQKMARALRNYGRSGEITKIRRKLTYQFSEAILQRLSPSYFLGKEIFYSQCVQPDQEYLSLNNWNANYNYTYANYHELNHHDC
# In short: as §1
# ELF4 = ELF4 (Homo sapiens, UniProt Q99607 1-663); conditions: protein: recombinant; tags: N-terminal GST; dsDNA, one strand shown
# Chain of ELF4 (Q99607 whole entry): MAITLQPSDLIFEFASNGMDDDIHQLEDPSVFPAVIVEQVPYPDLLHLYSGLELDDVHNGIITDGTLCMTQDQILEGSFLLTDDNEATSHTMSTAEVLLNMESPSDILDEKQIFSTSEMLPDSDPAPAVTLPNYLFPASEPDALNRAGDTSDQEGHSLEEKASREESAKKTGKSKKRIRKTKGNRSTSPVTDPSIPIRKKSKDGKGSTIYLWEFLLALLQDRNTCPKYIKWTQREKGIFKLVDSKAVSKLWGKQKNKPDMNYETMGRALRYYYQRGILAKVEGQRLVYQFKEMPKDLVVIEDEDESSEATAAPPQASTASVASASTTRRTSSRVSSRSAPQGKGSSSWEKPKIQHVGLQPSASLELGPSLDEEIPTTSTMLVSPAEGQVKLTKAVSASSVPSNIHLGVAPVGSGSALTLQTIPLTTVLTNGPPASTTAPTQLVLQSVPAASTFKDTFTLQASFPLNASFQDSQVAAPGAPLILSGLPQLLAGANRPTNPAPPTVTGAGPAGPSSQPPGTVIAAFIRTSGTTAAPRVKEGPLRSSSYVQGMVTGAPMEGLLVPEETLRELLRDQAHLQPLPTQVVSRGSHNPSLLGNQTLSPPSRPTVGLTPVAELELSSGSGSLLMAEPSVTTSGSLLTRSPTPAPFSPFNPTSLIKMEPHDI
# In short: as §1
# ELK4 = molecular target: T3, ELK4 (Homo sapiens, UniProt P28324-2 1-405); conditions: protein: recombinant; tags: N-terminal GST; dsDNA, one strand shown
# T3 sequence: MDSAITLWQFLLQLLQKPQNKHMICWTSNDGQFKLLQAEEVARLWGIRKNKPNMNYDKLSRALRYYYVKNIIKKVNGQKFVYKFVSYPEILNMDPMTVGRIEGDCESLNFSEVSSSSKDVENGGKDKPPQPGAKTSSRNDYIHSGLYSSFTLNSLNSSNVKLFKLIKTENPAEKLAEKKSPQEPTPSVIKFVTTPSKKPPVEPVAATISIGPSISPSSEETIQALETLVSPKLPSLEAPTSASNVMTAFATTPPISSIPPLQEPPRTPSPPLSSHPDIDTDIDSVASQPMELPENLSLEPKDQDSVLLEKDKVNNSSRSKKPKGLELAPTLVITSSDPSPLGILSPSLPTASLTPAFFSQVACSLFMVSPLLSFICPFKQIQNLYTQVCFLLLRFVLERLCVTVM
# In short: as §1
# ETV2 = molecular target: T4, ETV2 (Homo sapiens, UniProt O00321 1-342); conditions: protein: recombinant; tags: N-terminal GST; dsDNA, one strand shown
# T4 sequence: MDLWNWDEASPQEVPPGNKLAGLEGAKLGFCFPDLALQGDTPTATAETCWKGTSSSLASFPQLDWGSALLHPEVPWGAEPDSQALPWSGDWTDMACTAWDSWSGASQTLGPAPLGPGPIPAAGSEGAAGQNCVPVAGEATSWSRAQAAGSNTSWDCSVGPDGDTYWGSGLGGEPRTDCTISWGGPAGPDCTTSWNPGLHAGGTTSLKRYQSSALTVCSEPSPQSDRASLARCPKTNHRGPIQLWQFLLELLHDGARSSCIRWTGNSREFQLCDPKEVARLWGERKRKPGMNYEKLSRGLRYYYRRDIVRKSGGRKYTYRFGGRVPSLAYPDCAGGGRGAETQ
# In short: as §1
# ELF3 = molecular target: T5, ELF3 (Homo sapiens, UniProt P78545 1-371); conditions: protein: recombinant; tags: N-terminal GST; dsDNA, one strand shown
# T5 sequence: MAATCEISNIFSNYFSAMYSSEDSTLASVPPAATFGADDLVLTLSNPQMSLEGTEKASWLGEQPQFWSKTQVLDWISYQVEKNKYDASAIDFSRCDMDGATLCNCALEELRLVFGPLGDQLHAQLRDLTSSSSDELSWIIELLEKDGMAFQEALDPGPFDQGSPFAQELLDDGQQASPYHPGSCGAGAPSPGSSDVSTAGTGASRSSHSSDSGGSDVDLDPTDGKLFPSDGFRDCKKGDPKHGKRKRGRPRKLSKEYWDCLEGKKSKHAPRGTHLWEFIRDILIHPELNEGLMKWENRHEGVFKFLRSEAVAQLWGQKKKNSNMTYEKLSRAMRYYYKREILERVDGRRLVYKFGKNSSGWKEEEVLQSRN
# In short: as §1
# CRX = CRX (Homo sapiens, UniProt O43186 1-299); conditions: protein: recombinant; tags: N-terminal GST; dsDNA, one strand shown
# Chain of CRX (O43186 whole entry): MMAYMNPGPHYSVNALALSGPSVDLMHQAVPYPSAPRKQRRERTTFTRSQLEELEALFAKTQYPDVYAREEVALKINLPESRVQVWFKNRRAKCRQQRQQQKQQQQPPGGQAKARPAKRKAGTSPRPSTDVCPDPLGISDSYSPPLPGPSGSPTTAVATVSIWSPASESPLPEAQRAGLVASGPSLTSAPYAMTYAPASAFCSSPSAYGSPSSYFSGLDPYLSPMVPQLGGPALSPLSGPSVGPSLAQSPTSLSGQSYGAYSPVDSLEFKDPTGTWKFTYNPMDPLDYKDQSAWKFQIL
# In short: as §1
# ETV1 = ETV1 (Homo sapiens, UniProt P50549 1-477); conditions: protein: recombinant; tags: N-terminal GST; dsDNA, one strand shown
# Chain of ETV1 (P50549 whole entry): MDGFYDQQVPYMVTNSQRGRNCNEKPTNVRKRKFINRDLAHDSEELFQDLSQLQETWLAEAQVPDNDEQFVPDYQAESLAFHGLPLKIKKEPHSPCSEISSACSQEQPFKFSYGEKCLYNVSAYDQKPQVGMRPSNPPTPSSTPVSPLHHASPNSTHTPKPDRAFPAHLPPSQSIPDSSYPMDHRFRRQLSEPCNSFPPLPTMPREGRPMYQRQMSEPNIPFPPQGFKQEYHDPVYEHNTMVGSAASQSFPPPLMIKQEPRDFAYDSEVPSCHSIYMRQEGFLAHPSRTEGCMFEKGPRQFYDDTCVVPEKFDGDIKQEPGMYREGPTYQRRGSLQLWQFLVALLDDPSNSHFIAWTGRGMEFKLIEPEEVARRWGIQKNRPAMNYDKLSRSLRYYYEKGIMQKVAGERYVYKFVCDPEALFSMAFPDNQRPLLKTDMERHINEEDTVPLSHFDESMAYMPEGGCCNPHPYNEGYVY
# In short: as §1
# ERF = molecular target: T6, ERF (Homo sapiens, UniProt P50548 1-548); conditions: protein: recombinant; tags: N-terminal GST; dsDNA, one strand shown
# T6 sequence: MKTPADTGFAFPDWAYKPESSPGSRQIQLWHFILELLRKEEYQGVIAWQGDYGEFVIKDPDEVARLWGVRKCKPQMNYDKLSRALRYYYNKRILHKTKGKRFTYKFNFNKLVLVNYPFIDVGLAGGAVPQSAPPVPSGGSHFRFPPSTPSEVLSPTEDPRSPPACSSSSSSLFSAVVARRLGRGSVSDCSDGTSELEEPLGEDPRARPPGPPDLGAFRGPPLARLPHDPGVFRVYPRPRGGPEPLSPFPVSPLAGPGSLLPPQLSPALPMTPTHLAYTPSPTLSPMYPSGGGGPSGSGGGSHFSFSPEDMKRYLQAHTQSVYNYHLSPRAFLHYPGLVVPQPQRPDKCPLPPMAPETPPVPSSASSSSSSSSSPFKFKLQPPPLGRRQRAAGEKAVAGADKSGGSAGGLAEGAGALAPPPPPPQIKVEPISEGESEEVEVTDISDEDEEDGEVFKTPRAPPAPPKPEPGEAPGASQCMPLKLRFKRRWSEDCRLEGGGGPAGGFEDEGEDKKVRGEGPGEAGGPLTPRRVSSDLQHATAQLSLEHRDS
# In short: as §1
# ETV3L = molecular target: T7, ETV3L (Homo sapiens, UniProt Q6ZN32 1-361); conditions: protein: recombinant; tags: N-terminal GST; dsDNA, one strand shown
# T7 sequence: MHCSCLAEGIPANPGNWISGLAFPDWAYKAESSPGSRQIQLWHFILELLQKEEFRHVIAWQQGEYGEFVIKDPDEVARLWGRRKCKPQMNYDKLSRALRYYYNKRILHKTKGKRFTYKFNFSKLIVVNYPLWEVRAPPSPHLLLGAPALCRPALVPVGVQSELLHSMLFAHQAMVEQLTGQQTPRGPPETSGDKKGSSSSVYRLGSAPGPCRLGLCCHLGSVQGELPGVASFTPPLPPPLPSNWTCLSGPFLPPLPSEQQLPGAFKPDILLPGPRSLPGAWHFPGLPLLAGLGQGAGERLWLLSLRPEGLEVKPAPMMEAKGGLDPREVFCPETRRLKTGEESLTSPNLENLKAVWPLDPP
# In short: as §1
# ETS2 = molecular target: T8, ETS2 (Homo sapiens, UniProt P15036 1-469); conditions: protein: recombinant; tags: N-terminal GST; dsDNA, one strand shown
# T8 sequence: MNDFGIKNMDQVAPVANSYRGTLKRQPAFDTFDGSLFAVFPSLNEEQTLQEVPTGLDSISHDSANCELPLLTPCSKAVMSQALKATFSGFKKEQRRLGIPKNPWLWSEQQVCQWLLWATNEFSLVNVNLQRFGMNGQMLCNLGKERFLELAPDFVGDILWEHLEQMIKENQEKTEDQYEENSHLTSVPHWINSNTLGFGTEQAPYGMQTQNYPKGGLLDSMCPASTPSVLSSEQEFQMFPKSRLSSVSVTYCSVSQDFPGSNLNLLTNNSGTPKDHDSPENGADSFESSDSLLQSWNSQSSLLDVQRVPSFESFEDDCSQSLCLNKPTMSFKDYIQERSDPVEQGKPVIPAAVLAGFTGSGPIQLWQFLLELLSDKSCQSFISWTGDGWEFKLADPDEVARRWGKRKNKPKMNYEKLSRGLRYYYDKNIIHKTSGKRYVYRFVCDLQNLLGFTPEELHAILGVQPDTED
# In short: as §1
# SPDEF = molecular target: T9, SPDEF (Homo sapiens, UniProt O95238 1-335); conditions: protein: recombinant; tags: N-terminal GST; dsDNA, one strand shown
# T9 sequence: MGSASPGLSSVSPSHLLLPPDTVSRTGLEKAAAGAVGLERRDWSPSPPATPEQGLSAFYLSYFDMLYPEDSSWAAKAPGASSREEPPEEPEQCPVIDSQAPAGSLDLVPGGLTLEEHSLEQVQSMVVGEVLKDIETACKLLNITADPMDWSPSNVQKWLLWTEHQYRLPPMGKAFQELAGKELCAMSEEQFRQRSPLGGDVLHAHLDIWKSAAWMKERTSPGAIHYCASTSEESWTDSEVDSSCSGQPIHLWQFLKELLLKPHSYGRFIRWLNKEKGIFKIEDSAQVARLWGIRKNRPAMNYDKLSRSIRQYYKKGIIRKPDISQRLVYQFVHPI
# In short: as §1
# ETV7 = molecular target: T10, ETV7 (Homo sapiens, UniProt Q9Y603 1-341); conditions: protein: recombinant; tags: N-terminal GST; dsDNA, one strand shown
# T10 sequence: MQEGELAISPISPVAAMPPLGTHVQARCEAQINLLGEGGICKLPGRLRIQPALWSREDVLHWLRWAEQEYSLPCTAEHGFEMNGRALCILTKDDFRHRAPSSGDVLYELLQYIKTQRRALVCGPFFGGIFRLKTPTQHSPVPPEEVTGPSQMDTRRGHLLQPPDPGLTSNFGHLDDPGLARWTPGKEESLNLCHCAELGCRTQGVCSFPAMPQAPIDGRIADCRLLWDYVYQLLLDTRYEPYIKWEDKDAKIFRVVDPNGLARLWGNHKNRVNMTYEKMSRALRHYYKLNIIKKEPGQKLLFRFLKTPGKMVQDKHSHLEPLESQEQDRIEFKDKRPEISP
# In short: as §1
# ELF5 = molecular target: T11, ELF5 (Homo sapiens, UniProt Q9UKW6-2 1-255); conditions: protein: recombinant; tags: N-terminal GST; dsDNA, one strand shown
# T11 sequence: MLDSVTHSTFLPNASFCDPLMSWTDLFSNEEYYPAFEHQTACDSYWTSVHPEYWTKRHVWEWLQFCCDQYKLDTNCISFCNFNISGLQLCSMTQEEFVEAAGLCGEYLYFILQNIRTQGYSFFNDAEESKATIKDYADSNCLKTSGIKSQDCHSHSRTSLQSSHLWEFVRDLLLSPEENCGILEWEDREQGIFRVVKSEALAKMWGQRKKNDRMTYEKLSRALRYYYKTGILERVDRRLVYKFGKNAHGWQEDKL
# In short: as §1
# ETV3 = molecular target: T12, ETV3 (Homo sapiens, UniProt P41162-2 1-143); conditions: protein: recombinant; tags: N-terminal GST; dsDNA, one strand shown
# T12 sequence: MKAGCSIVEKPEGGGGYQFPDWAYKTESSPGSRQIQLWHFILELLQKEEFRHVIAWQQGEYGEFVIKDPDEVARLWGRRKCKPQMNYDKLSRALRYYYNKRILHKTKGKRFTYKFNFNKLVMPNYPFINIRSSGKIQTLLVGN
# In short: as §1
# ETV6 = ETV6 (Homo sapiens, UniProt P41212 1-452); conditions: protein: recombinant; tags: N-terminal GST; dsDNA, one strand shown
# Chain of ETV6 (P41212 whole entry): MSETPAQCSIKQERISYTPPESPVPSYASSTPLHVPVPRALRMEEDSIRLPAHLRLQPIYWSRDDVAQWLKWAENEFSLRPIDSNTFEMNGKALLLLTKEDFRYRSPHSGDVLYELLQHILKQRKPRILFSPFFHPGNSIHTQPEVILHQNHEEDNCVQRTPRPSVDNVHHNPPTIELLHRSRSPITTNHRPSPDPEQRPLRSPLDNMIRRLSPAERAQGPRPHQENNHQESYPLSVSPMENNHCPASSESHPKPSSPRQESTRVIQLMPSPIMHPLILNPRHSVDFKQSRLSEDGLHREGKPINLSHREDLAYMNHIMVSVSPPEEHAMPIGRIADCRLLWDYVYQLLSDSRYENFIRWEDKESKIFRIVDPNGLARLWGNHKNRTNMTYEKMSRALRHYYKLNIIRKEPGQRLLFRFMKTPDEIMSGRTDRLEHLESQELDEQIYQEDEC
# In short: as §1
sequence,measurement,setting,value
ATTTTT,binding signal,FEV,"1.15 fold enrichment (6-mer frequency, TF over GST control)"
same,binding signal,ETV5,"1.21 fold enrichment (6-mer frequency, TF over GST control)"
same,binding signal,HSF1,"1.31 fold enrichment (6-mer frequency, TF over GST control)"
same,binding signal,SPIC,"1.1 fold enrichment (6-mer frequency, TF over GST control)"
same,binding signal,ELF4,"1.19 fold enrichment (6-mer frequency, TF over GST control)"
same,binding signal,ELK4,"1.31 fold enrichment (6-mer frequency, TF over GST control)"
same,binding signal,ETV2,"1.29 fold enrichment (6-mer frequency, TF over GST control)"
same,binding signal,ELF3,"1.2 fold enrichment (6-mer frequency, TF over GST control)"
same,binding signal,CRX,"1.28 fold enrichment (6-mer frequency, TF over GST control)"
same,binding signal,ETV1,"1.28 fold enrichment (6-mer frequency, TF over GST control)"
same,binding signal,ERF,"1.21 fold enrichment (6-mer frequency, TF over GST control)"
same,binding signal,ETV3L,"1.2 fold enrichment (6-mer frequency, TF over GST control)"
same,binding signal,ETS2,"1.1 fold enrichment (6-mer frequency, TF over GST control)"
same,binding signal,SPDEF,"1.15 fold enrichment (6-mer frequency, TF over GST control)"
same,binding signal,ETV7,"1.19 fold enrichment (6-mer frequency, TF over GST control)"
same,binding signal,ELF5,"1.16 fold enrichment (6-mer frequency, TF over GST control)"
same,binding signal,ETV3,"1.17 fold enrichment (6-mer frequency, TF over GST control)"
same,binding signal,ETV6,"1.17 fold enrichment (6-mer frequency, TF over GST control)"
